Broadly, the inhibition is the percentage by which the read-out fell short of the control.

This is one part of the list. Active and inactive are the calls of the source. Cut-off read from the data, not from the text of the source: active = inhibition mostly above about 35% (no sharp cut-off); inactive = mostly below about 32%.

This note sets out measurements from PubChem BioAssay AID651678 (Sanford-Burnham Center for Chemical Genomics, 2012).

The assay concerns the target Sentrin-specific protease 1 (Homo sapiens) (UniProt Q9P0U3). Briefly: human SENP1 catalytic domain inhibitors, confirmation, biochemical, FRET endpoint, single concentration (AID 651678).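 Note: 0% = enzyme with DMSO and 100% = no enzyme control.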 The settings on record: recombinant SENP1, CyPet-SUMO1-YPet FRET cleavage; at 10 µM; hits give high values.

Sentrin-specific protease 1 (Homo sapiens), sequence (Q9P0U3 419-644 limits assumed): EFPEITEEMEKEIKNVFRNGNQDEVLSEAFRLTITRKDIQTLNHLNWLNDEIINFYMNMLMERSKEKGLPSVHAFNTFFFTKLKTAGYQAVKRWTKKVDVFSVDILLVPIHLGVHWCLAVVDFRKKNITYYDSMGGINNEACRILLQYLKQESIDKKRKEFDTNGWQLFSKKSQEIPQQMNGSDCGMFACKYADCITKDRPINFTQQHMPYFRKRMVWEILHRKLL

As to `COc1ccccc1N=Nc1c(O)[nH]c(=S)[nH]c1=O`, the inhibition is 52% (active).
